From PubChem BioAssay AID1903 (Southern Research Specialized Biocontainment Screening …, 2009)
Among all 310,000 compounds or so, about 1,200 (0.39%) were called active. The rule behind the calls is not given here. Not all results are given here. Potency and affinity values are given separately.

Molecular target: Large T antigen (Simian virus 40) (UniProt P03070)
Assay: TAg ATPase/helicase activity blockers – biochemical (AID 1903)
Conditions: SV40 large T antigen ATPase/helicase inhibition assay; at 20 µM; hits give high values

Large T antigen (Simian virus 40), sequence (P03070 whole entry, looked up): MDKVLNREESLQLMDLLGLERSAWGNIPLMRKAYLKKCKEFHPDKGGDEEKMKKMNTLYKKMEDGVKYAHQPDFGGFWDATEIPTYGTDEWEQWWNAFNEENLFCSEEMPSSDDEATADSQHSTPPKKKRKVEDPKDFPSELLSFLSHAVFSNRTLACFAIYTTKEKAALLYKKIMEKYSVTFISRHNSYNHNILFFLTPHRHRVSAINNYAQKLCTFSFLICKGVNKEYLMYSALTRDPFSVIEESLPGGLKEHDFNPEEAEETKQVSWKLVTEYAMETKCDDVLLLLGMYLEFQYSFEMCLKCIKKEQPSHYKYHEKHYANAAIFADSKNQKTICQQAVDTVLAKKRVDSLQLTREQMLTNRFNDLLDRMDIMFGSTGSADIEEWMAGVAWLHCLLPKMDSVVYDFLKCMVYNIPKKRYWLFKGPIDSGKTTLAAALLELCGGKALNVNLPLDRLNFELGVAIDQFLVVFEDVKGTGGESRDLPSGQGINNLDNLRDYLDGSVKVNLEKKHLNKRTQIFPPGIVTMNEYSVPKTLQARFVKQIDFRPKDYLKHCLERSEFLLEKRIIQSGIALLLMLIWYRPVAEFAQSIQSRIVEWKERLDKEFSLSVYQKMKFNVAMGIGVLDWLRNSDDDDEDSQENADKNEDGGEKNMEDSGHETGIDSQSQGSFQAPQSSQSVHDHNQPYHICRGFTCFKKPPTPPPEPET

inhibition, inactive:
Cn1cccc1Cc1nnc(SCC(=O)NCCc2ccccc2)n1C -0.6%
COc1ccc(NC2CCCN(C(=O)c3ccc4nc(C)c(C)nc4c3)C2)cc1OC (centres undefined) 26.4%
COc1ccc(C(=O)N2CCCC(Nc3ccc(F)cc3)C2)c(OC)c1 (centres undefined) 12%
Cc1ccc(NC2CCCN(C(=O)c3c(C)noc3C)C2)cc1C (centres undefined) 21.2%
CC(C)c1ccc(NC2CCCN(C(=O)c3ccco3)C2)cc1 (centres undefined) 19.6%
COc1ccc(OC)c(C(=O)N2CCCC(Nc3ccc(F)cc3)C2)c1 (centres undefined) 23%
COc1ccc(NC2CCCN(C(=O)c3ccc4nccnc4c3)C2)cc1OC (centres undefined) 32.5%
COC(=O)c1cccc(C(=O)N2CCCC(Nc3ccc4c(c3)OCCO4)C2)c1 (centres undefined) 29.8%
Cc1noc(C)c1C(=O)N1CCCC(Nc2ccc(C(C)C)cc2)C1 (centres undefined) -5.88%
COc1ccc(-n2cnc3cc(C(=O)NCC4CCCO4)ccc32)cc1 (centres undefined) 3.91%
CN(C)CCCN(C(=O)c1ccco1)c1nc2ccc(F)cc2s1 7.29%
C(=N\N1CCN(c2ccccc2)CC1)/c1ccccc1 8.2%
COC(=O)[C@@H]1C[C@H]2CC[C@H](O)C[C@H]2N1Cc1ccc(Cl)cc1 8.58%
N#Cc1c(/N=C/c2ccc(-c3ccccc3C(=O)O)o2)sc2c1CCCC2 13.3%
CCOC(=O)C1CCN(C(=O)CCNC(=O)c2cc(OC)c(OC)c(OC)c2)CC1 4.64%
CCOC(=O)CSc1nnc(NC(=O)c2ccco2)s1 -8%
Cc1ccc(N(CC(=O)NCC2CCCO2)C(=O)Cn2nnc(-c3cccs3)n2)cc1 (centres undefined) 24.6%
Cc1ncc(CN2CCC(CO)(Cc3ccccc3)CC2)s1 2.75%
COc1ccc(NC2CCCN(C(=O)c3ccc(C(C)=O)cc3)C2)cc1 (centres undefined) 46.3%
COc1ccc(NC2CCCN(C(=O)c3ccncc3)C2)cc1 (centres undefined) 51.8%
O=C(Nc1cccnc1)/C(N=Nc1c(Cl)cccc1Cl)=C(\O)c1ccccc1 0.28%
C/C(=N/NC(=O)c1ccncc1)c1cc2ccc(O)cc2oc1=O 12.9%
C/C(=N\NC(=O)CC#N)c1cc2ccc(O)cc2oc1=O 21.8%
CCc1noc(C)c1C(=O)N1CCN(S(=O)(=O)c2c(C)c(C)cc(C)c2C)CC1 5.1%
O=C(O)c1ccccc1C(=O)c1cccc2ccccc12 8.24%
O=C(O)CCC(=O)c1cccc2ccccc12 6.26%
CS(=O)(=O)N1CCCC(C(=O)N2CCN(c3cccc(Cl)c3)CC2)C1 (centres undefined) 9.69%
COc1ccccc1NC(=S)N(CCCN1CCOCC1)Cc1ccccn1 12.9%
Cc1nc2ccc(S(=O)(=O)N3CCCCC3)cc2s1 2.61%
CSc1nc2ccc(S(=O)(=O)N3CCCCC3)cc2s1 4.61%
COc1ccc(NC(=O)CC2C(=O)N(c3ccc(F)cc3)C(=S)N2NC(=O)c2ccc(Cl)cc2)cc1 (centres undefined) 8.76%
O=C(Nc1ccccc1)c1cccc(N2C(=O)CCC2=O)c1 5.21%
CN(C)c1ccc(NC(=O)c2ccc3nsnc3c2)cc1 18.4%
COc1cc(C(=O)Nc2ccc(Nc3ccccc3)cc2)cc(OC)c1OC 12.4%
COc1cc(C(=O)Nc2ccncc2)cc(OC)c1OC 5.76%
CCCOc1ccc(C(=O)Nc2ccc(N(C)C)cc2)cc1 32%
O=C(Nc1ccc(F)cc1)c1ccc2nc[nH]c2c1 7.49%
CC(C)Oc1ccc(NC(=O)c2ccncc2)cc1 3.7%
O=C(Nc1ccc(Br)cc1)c1cccc(N2C(=O)CCC2=O)c1 7.57%
COc1ccc(-c2cc(=O)c3cc(OC)c(OC)cc3[nH]2)cc1 3.81%
Cc1ccc(/C=C(\NC(=O)c2ccccc2)C(=O)NCC2CCCO2)o1 (centres undefined) 6.08%
O=C(COc1ccc(C(=O)c2ccccc2)cc1)NC1CCCCCC1 -8.94%
NC(N)=Nc1nc2ccc(Cl)cc2c(=O)[nH]1 11.5%
COc1ccc(NC(=O)/C=C/c2ccc(OC(F)F)cc2)cn1 9.9%
COc1ccc(N2CCN(C(=O)CN3C(=O)NC(c4ccc(OC)cc4)(c4ccc(OC)cc4)C3=O)CC2)cc1 6.64%
Cc1cc(=O)n(CC=C(Cl)Cl)c2ccccc12 -7.91%
NC(=S)N/N=C/c1ccccc1 13%
NC(=S)NN=C1c2ccccc2-c2ccccc21 7.35%
CC(=O)Nc1ccc(NC(=O)CS(=O)(=O)c2cn(CC(=O)N3CCCC3)c3ccccc23)cc1 14%
Cc1ccc(-n2nc(C)c(NC(=O)CCl)c2C)cc1 9.64%
CC(C)CCNC(=O)c1cccc(S(=O)(=O)N2CCc3ccccc32)c1 11.5%
COC(=O)c1c(NC(=O)COC(=O)c2ccccn2)sc(C)c1C 11.7%
COc1cc(-c2nnc(SCc3ccccc3Cl)o2)cc(OC)c1OC 4.19%
COc1cc(-c2nnc(SCc3cc(=O)oc4cc(C)ccc34)o2)cc(OC)c1OC 0.12%
COc1ccccc1-c1nc2c(c(SCC(=O)N3CCCCC3)n1)Cc1c(CO)cnc(C)c1O2 4.68%
Cc1sc2ncn(CC(=O)NCc3ccccn3)c(=O)c2c1S(=O)(=O)N1CCOCC1 -0.92%
Nn1c(SCC(=O)N2CCCCCC2)nnc1-c1ccncc1 2.98%
Cc1ccc(S(=O)(=O)N2[C@@H](c3ccccc3)C(C(=O)O)=CC[C@H]2c2ccc(Cl)cc2)cc1 17.2%
Cc1ccc([C@@H]2CC=C(C(=O)O)[C@H](c3ccc(Cl)cc3)N2S(=O)(=O)c2ccc(C)cc2)cc1 21.6%
Cc1ccc(C(=O)COC(=O)CNC(=O)CNC(=O)c2ccc(C)cc2)cc1 10.1%
COc1cc(NC(=O)c2cc([N+](=O)[O-])ccc2NC(=O)CN2CCN(c3ccccn3)CC2)cc(OC)c1 2.42%
Cc1ccc(NC(=O)NCCN2CCCCC2)cc1 12.7%
Cc1cc(C)c(S(=O)(=O)NCCn2c(C)cc3ccccc32)c(C)c1 3.6%
NS(=O)(=O)c1ccc(-c2ccc(/C=C3\C(=O)Nc4ccccc43)o2)cc1 3.06%
NS(=O)(=O)c1ccc(-c2ccc(/C=C3\NC(=S)NC3=O)o2)cc1 34.2%
COc1ccccc1/C=C/C(=O)N1CCCC1 16.6%
Cn1cc([N+](=O)[O-])c(C(=O)NC2CCCCCCC2)n1 11.7%
CCOc1cc(N2CCOCC2)c(OCC)cc1NC(C)C(=O)N1CCN(CC)CC1 (centres undefined) 4.25%
O=S(=O)(Nc1ccc(N2CCOCC2)cc1)c1ccc(Cl)s1 36.6%
CCOc1cc(N2CCOCC2)c(OCC)cc1NC(=O)C(C)C 5.9%
CCOc1cc(N2CCOCC2)c(OCC)cc1NS(=O)(=O)c1cc(NC(C)=O)ccc1OC 9.72%
COc1ccccc1CNC(=O)C(CC(C)C)NC(=O)C1CCC(C)CC1 (centres undefined) 12.9%
COc1ccc(/C=N/NC(=O)Cc2csc(Nc3cccc(C(F)(F)F)c3)n2)c(OC)c1 4.64%
CCOC(=O)C1Nc2c(F)cc(C)cc2C2C=CCC12 (centres undefined) 26%
O=C(O)C1Nc2c(C(F)(F)F)ccc(Cl)c2C2C=CCC12 (centres undefined) 17.1%
CCOC(=O)C1Nc2ccc(Br)cc2C2C=CCC12 (centres undefined) 7%
O=C(O)C1Nc2c(C(=O)N3CCOCC3)cccc2C2C=CCC12 (centres undefined) 34.2%
CCNc1ccc(C(=O)OCC)cc1NC(=O)c1cccc(S(=O)(=O)N(C)c2ccccc2)c1 -1.52%
CC1CN(CCOCCSc2ccccc2)CC(C)O1 (centres undefined) -2.63%
COC(=O)CNc1cc(S(=O)(=O)N2CCCCC2)ccc1Oc1cccc(C)c1 5.08%
COc1ccc(Cn2c(-c3ccc(OC)cc3)nc3c(c(=O)c4ccccc4n3C)c2=O)cc1 4.69%
Cc1csc2c(NCCCN3CCOCC3)ncnc12 5.93%
c1ccc2c(NCCCN3CCOCC3)c3ccccc3nc2c1 3.76%
CCOc1cc(/C=N/n2c(COc3ccccc3)n[nH]c2=S)ccc1O 19.9%
COc1ccc(/C=N/n2c(COc3ccccc3)n[nH]c2=S)cc1OC 32.6%
O=C(O)COc1ccc(/C=N/n2c(COc3ccccc3)nc3ccccc3c2=O)cc1 1.95%
O=c1c2ccccc2nc(COc2ccccc2)n1/N=C/c1ccc(O)cc1O 5.35%
CCCc1nc2ccccc2c(=O)n1/N=C/c1ccccc1O -9.27%
CCCc1nc2ccccc2c(=O)n1/N=C/c1ccc(O)cc1 6.26%
O=C1COc2ccc(C(=O)COC(=O)c3cc(S(=O)(=O)NCc4ccccc4)ccc3O)cc2N1 13%
Cc1cc(Cl)ccc1NC(=O)CN1C(=O)NC2(CCCc3ccccc32)C1=O (centres undefined) 25.2%
CCOC(=O)CN1C(=O)SC(CC(=O)Nc2nccs2)C1=O (centres undefined) 2.87%
O=C(COC(=O)Cc1ccccc1F)NNC(=O)c1ccc([N+](=O)[O-])cc1 22.7%
FC(F)Oc1ccc(-n2cc(-c3ccccc3)[n+]3c2CCCCC3)cc1 10.7%
